# Source: PubChem BioAssay
# In the library only some 3.5% were active in any assay of this set; here they are far more common.
# TEAD-YAP block: TEAD-YAP interaction inhibition, primary screen, TEAD-YAP interaction inhibitor project, luminescence, HEK-TIYL cells; TEAD-Gal4/YAP UAS-luciferase luminescence; inhibition, % at 9.12 µM; 640,000 compounds, 1.4% hits; in the data active = inhibition above about 32%;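 also: 0% = median of test compound wells and 100% = reference inhibitor wells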
# FBW7 act: FBW7 E3 ligase activators, primary screen, biochemical, AlphaScreen, human. F-box/WD repeat-containing protein 7 (Homo sapiens), Q969H0. AlphaScreen FBW7–phospho-cyclin E peptide binding, activator screen. normalized activity (activation), % at 26.1 µM. 650,000 compounds, 0.13% hits. AID 1259310, 2017; in the data active = normalized activity above about 1.9%;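 also: purified mutant Fbw7 with reduced substrate affinity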
# MITF primary: MITF inhibitors, primary screen, biochemical, AlphaScreen, human. Microphthalmia-associated transcription factor (Homo sapiens), O75030. AlphaScreen MITF homodimerization, bead proximity signal. inhibition, % at 2.6 µM. 650,000 compounds, 0.91% hits. AID 1259374, 2018; in the data active = inhibition above about 50%;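 also: 0% = vehicle wells with protein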
# Target sequence (O75030 whole entry, looked up): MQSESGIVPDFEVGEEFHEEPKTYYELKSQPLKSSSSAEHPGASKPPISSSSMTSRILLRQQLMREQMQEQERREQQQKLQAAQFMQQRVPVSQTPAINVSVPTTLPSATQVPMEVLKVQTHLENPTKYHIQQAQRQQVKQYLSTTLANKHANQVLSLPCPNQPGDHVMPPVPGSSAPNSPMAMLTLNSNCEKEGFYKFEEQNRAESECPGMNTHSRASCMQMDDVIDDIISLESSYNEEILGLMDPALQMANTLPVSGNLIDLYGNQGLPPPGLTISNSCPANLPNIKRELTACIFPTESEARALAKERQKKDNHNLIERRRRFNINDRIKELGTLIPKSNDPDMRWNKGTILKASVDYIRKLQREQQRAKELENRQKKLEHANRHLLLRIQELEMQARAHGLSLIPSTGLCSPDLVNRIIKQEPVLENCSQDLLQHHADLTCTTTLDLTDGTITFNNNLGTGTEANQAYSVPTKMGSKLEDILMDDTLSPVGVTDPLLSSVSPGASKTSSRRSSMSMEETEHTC
# GPR151 activ: activators of human GPR151, primary screen, cell-based, PathHunter beta-arrestin, luminescence | G-protein coupled receptor 151 (Homo sapiens), Q8TDV0 | PathHunter beta-arrestin GPR151 cells | activation, % at 11.2 µM | 650,000 compounds, 1% hits; in the data active = activation above about 4.9%;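 also: 0% = median of compound wells and 100% = cells with positive control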
# GPR151 confirm: GPR151 activators, triplicate retest, confirmation, cell-based, PathHunter beta-arrestin, luminescence. shares compounds with GPR151 activ. GPR151 PathHunter beta-arrestin cells, 90 min; % of EA-reagent control over plate median. activation, % at 11.2 µM. 6,700 tested, under 10 active;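 active = mean percent activation across replicates above the confirmation screen cutoff of 4.91%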
# GPR119 ag: GPR119 activators in beta-arrestin cells, counter-screen for GPR151 activator project, cell-based, PathHunter beta-arrestin, luminescence, triplicate | AID 1508611, 2020 | 6,700 compounds, 0.3% hits | shares compounds with GPR151 activ | activation, % at 11.2 µM | 90 min; 0 = compound-well median, 100 = enzyme-acceptor control;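 active = mean percent activation in the counterscreen above 29.09%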;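 also: counterscreen on off-target GPR119 to flag nonselective hits from the GPR151 activator screen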
# Starred values were filed as active, the others as inactive; . = not tested or not shown.
SMILES,TEAD-YAP block,FBW7 act,MITF primary,GPR151 activ,GPR151 confirm,GPR119 ag
Cc1nnc(SCC(=O)Nc2nc(-c3ccc(Cl)cc3)ns2)s1,-9,0,0,5.2*,-1,-6
O=C1Nc2ccccc2N(O)N1c1cccc(Br)c1,-3,0,6,7.7*,0,3
O=C(NCc1ccccc1)c1ccc(CN2CCC(Cc3ccccc3)CC2)cc1,3,0,4,-1,.,.
O=C(O)CSc1nc2ccccc2n1CC(=O)N1CCOCC1,12,0,17,-1,.,.
CC(=O)c1cccc(NC(=O)CC2S\C(=N/N=C/C=C/c3ccccc3)NC2=O)c1 (stereo not given),-2,0,8,9.3*,2,12
C/C(CC(=O)Nc1ccc2c(c1)OCCO2)=N\NC(=O)C(=O)Nc1ccc(C)cc1,-5,0,1,7.0*,0,5
COC(=O)c1ccc(C2Nc3c(OC)cc([N+](=O)[O-])cc3C3C=CCC32)cc1 (stereo not given),-15,0,15,0,.,.
O=C(NCc1ccncc1)c1ccc(OC2CCN(C3CCSC3)CC2)cc1 (stereo not given),0,0,-2,9.7*,0,3
COc1ccc(NC(=O)/C(C#N)=C/c2ccc(Br)o2)cc1,-14,0,9,0,.,.
CCN(CC)C(=O)c1cc(-c2ccc(Cl)cc2Cl)on1,-77,0,13,0,.,.
COc1cc(NC(=O)c2ccc(-c3ccc(C(=O)NC4CC4)cc3)s2)cc(OC)c1OC,43*,0,7,5.3*,1,4
CCN1CCN(CCCOc2cccc(C(C)C)c2)CC1,7,0,48,-1,.,.
CCOc1ccc(N2CSC3=C(C#N)C(c4cccs4)CC(=O)N3C2)cc1 (stereo not given),-10,0,-13,1,.,.
NC(COP(=O)(O)O)C(=O)O (stereo not given),8,0,28,5.5*,0,4
CCc1ccc(OCCNC(=O)c2ccco2)cc1,-23,0,3,-2,.,.
COc1cc(NC(=O)CSc2nnnn2-c2ccc(OC)c(OC)c2)cc(OC)c1,3,0,1,5.0*,0,1
CCCCNC(=O)/C(=C/c1ccco1)NC(=O)c1ccc(I)cc1,15,0,14,1,.,.
CCOC(=O)COc1ccc2c(=O)c(-c3ccccc3F)c(C)oc2c1,0,0,0,6.2*,-1,-3
COc1ccccc1/C=C(/C#N)C(=O)Nc1ccc(O)cc1,10,0,-9,1,.,.
COc1ccc(CCNc2ccnc(Nc3ccc(-n4ccnc4)cc3)n2)cc1,82*,0,0,6.5*,2,38*
COc1ccc(CCn2c(=O)[nH]c3cc(C(=O)NCc4ccco4)ccc3c2=O)cc1OC,3,0,9,6.1*,0,-4
O=C(/C=C/c1ccccc1)NCCOC(=O)Nc1ccccc1,-1,1,11,9.8*,1,5
Cc1ccc(S(=O)(=O)Nc2ccccc2C(=O)Nc2ccc(Br)cc2C(=O)c2ccccc2)cc1,-6,0,-4,1,.,.
Cn1c(Nc2nc(NCCO)c3ncn(-c4ccsc4)c3n2)nc2ccccc21,14,0,4,-3,.,.
NC(=O)c1ccccc1NC(=O)CSc1nc2ccccc2c(=O)[nH]1,0,0,-14,5.3*,0,0
CCOC(=O)C1CCN(Cc2cccc(OC)c2OC)CC1,1,0,-17,0,.,.
CNc1ccc(/C=C/C(=O)c2ccc(S(=O)(=O)NCc3ccco3)cc2)cc1[N+](=O)[O-],-5,0,-6,5.6*,-1,-2
